Measurements as given in PubChem BioAssay (NCATS).
Records with an inconclusive call do not appear. A call without a number means that no potency is given here. Active and inactive are the calls of the source. Unless noted, calls follow the shape of the dose curve; as a rule, active = well fitted curve in the direction sought with a large enough effect; inconclusive = small, poorly fitted or top-dose-only effect, or another doubt; inactive = no such curve, though single readings can be large; an effect the other way counts as inactive or inconclusive.

Legend:
[1] = target: Thioredoxin reductase 1, cytoplasmic (Rattus norvegicus) (UniProt O89049); assay: qHTS Assay for Substrates of Mammalian Selenoprotein Thioredoxin Reductase 1 (TrxR1) (AID 488772);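 also: NADPH fluorescence in the first read after selenite addition and not the 8 min delta; series mostly up to about 57 µM; a drop in NADPH fluorescence below the no-compound background marks a TrxR1 substrate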
How it was run: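 Quantitative HTS in Tris-HCl buffer at pH 7.5 with EDTA and Tween-20, using rat TrxR1, 400 uM NADPH and 400 uM selenite (final). A fall in initial NADPH fluorescence relative to background marked substrate behaviour.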

[2] = target: Flap endonuclease 1 (Homo sapiens) (UniProt P39748); assay: qHTS Validation Assay for the Inhibitors of Human Flap endonuclease 1 (FEN1) (AID 488816)
How it was run: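 FEN1, dispensed as a 10 nM reagent, was preincubated with pin-transferred compounds for 15 min at room temperature before substrate was added (50 nM final). Plates were read at 0 and 15 min, and a four-parameter Hill equation was fitted to the concentration-response data.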

[3] = target: Methanococcus maripaludis chaperonin (MmCpn) (UniProt Q6LX38); assay: High-Throughput Screening for Modulators of Cytosolic Chaperonin Activity: MmCpn Primary Screen (AID 488978);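 also: 50 nM MmCpn enzyme hydrolysing 30 µM ATP at 37 °C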
How it was run: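 Measures ATPase turnover of the M. maripaludis chaperonin (50 nM final) against 30 uM ATP over 10 min at 37C, with compound added 5 min beforehand at room temperature. ADP is quantified by HTRF immunodetection.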

[4] = target: Transient receptor potential cation channel subfamily V member 1 (Homo sapiens) (UniProt Q8NER1); assay: HTS Assay for Compounds that Act as Enhancers of the Vanilloid Receptor 1 (AID 488979)
How it was run: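 TRPV1-expressing cells loaded with Fluo-8 calcium dye; compounds added and calcium influx read kinetically for 3 min (agonist phase), then capsaicin at EC20 added and read 2 min more for enhancement. Fluorescence ex 480/em 520 nm.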

[5] = target: Thyrotropin receptor (Homo sapiens) (UniProt P16473); assay: qHTS Assay for Antagonists of the Thyroid Stimulating Hormone Receptor (AID 488980); also: series mostly up to about 58 µM
How it was run: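 Cells expressing human TSHR (HEK293) are dispensed in HBSS/HEPES containing 70 uM RO 20-1724, compound is added, then TSH at EC80 (4 nM final). Antibody in lysis buffer follows, 30 minutes at room temperature before HTRF detection.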

[6] = target: D(1A) dopamine receptor (Homo sapiens) (UniProt P21728); assay: HTS Assay for Allosteric Agonists of the Human D1 Dopamine Receptor: Primary Screen for Agonists (AID 488981)
How it was run: (§1)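 Tetracycline-induced HEK293 T-REx cells force-coupled to calcium signalling were incubated overnight at 30 C and dye-loaded at room temperature. Calcium flux over 180 s after compound addition flagged agonists; a further 180 s read after EC20 dopamine flagged potentiators.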

[7] = target: D(1A) dopamine receptor (Homo sapiens) (UniProt P21728); assay: HTS Assay for Allosteric Agonists of the Human D1 Dopamine Receptor: Primary Screen for Potentiators (AID 488982)
How it was run: as §1

[8] = target: D(1A) dopamine receptor (Homo sapiens) (UniProt P21728); assay: HTS Assay for Allosteric Agonists of the Human D1 Dopamine Receptor: Primary Screen for Antagonists (AID 488983);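 also: calcium flux response to an EC80 dopamine challenge measured with no-wash dye; nearly all actives have a fitted effect of over 65% in size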
How it was run: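 Screening of inducible HEK293 T-REx D1 cells: compound first, EC80 dopamine 180 s later, each phase read kinetically for calcium over 180 s.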

[9] = target: ATP-dependent 6-phosphofructokinase (Trypanosoma brucei brucei) (UniProt O15648); assay: qHTS Assay to Find Inhibitors of T. brucei phosphofructokinase: hit validation (AID 492961);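 also: luminescence reports ADP formed as PFK phosphorylates fructose-6-phosphate with ATP; series mostly up to about 51 µM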
How it was run: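 Percent activity derived from corrected luminescence, normalized between 0x and 1x enzyme controls, then fitted to concentration-response curves. Conditions: 1.25 nM PFK, 0.1 mM ATP, 0.5 mM F6P, 45 min RT.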

[10] = Validation screen for small molecules that induce genotoxicity in human embryonic kidney (HEK293T) cells expressing luciferase-tagged ELG1 (AID 493106)
How it was run: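 Reporter-gene quantitative HTS in HEK293T cells carrying luciferase-tagged ELG1, whose level climbs under genotoxic stress. Compound exposure lasts 16 hr at 37 °C before luciferase detection.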

[11] = target: ATPase family AAA domain-containing protein 5 (Homo sapiens) (UniProt Q96QE3); assay: Validation screen for small molecules that inhibit ELG1-dependent DNA repair in human embryonic kidney (HEK293T) cells expressing luciferase-tagged ELG1 (AID 493107);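 also: cells co-treated with the DNA-damaging agent 5-fluorouridine alongside compound; series mostly up to about 46 µM; inhibitors lower the ELG1-luciferase luminescence signal; nearly all actives have a fitted effect of over 70% in size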
How it was run: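 Quantitative HTS in HEK293T cells carrying luciferase-tagged ELG1, stimulated with 5-fluorouridine alongside compound for 16 hr. Loss of luciferase signal marks inhibition of ELG1 response.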

[12] = Nrf2 qHTS screen for inhibitors: Validation (AID 493153; active = well fitted inhibition curve with a large enough effect in the main read-out, with a control signal flat, not every such curve was filed as active); details: Potency: luciferase luminescence; viability change: measured here: cytotoxicity max response
How it was run: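 Dose-response validation uses reporter A549 cells with firefly luciferase under an antioxidant response element. Compounds stay on cells 18-24 h at 37°C, and luminescence indicates Nrf2-driven transcription.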

[13] = qHTS for Inhibitors of Cell Surface uPA Generation: Validation Assay (AID 493164);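 also: RAW 264.7 macrophage cells exposed to compound for 18 h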
How it was run: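 RAW 264.7, 4000 cells/well, o/n plating; cpd 7-pt 1:5 dilution 2.45 nM–38.3 uM final; 18 h, 37 C/5% CO2; ATP-Lite, 5 s luminescence exposure.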

[14] = target: Galactokinase (Homo sapiens) (UniProt P51570); assay: qHTS Validation Assay for Inhibitors of Human Galactokinase (GALK) (AID 493189)
How it was run: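 Compounds were pin-transferred into ATP buffer, then GALK-galactose mix was added (final 5 nM enzyme, 100 uM galactose, 35 uM ATP). After 1 h at room temperature, remaining ATP was measured luminescently.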

[15] = Validation screen for small molecules that induce DNA re-replication in SW480 colon adenocarcinoma cells (AID 504364)
How it was run: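 Cells are treated 48 hr with test compound, stained 40 min with Hoechst at 37 C, and scanned for nuclear fluorescence; compounds inducing re-replication increase nuclei with elevated intensity.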

[16] = target: Thioredoxin reductase 1, cytoplasmic (Rattus norvegicus) (UniProt O89049); assay: qHTS Assay for Inhibitors of Mammalian Selenoprotein Thioredoxin Reductase 1 (TrxR1) (AID 488773); details: Potency: inhibition;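 also: drop in NADPH fluorescence over an 8 min run after selenite addition; series mostly up to about 57 µM; nearly all actives have a fitted effect of over 40% in size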
How it was run: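 Steps: enzyme (90 nM) plus NADPH (400 uM final), 5 min at ~22 deg C; compound added, 15 min; selenite (400 uM final) added; fluorescence followed for 8 min. Concentration-response curves derived from the normalized delta values.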

[17] = target: M-phase phosphoprotein 8 (Homo sapiens) (UniProt Q99549); assay: qHTS Validation Assay for Inhibitors for MPP8 Chromodomain Interactions with Methylated Histone Tails (AID 488949);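 also: AlphaScreen signal from MPP8 chromodomain bound to biotinylated H3K9me3 peptide; top concentration of the series differs between compounds; nearly all actives have a fitted effect of over 55% in size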
How it was run: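 Disruption of the preformed MPP8–trimethyl-H3K9 peptide complex (both 50 nM, 30 min, RT) is measured after 30 min compound exposure, using AlphaScreen proximity beads; aurintricarboxylic acid titration serves as plate control.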

[18] = target: Chromobox protein homolog 1 (Homo sapiens) (UniProt P83916); assay: qHTS Validation Assay for Inhibitors of HP1-beta Chromodomain Interactions with Methylated Histone Tails (AID 488953);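 also: loss of AlphaScreen luminescence from HP1-beta binding biotinylated H3K9me3 peptide; series mostly up to about 110 µM; nearly all actives have a fitted effect of over 50% in size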
How it was run: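 Measured as loss of AlphaScreen luminescence from streptavidin donor and nickel acceptor beads (10 ug/mL final) bridging HP1-beta and biotin-H3(1-18)K9me3, each 50 nM. Compounds met the preassembled complex for 30 min at RT.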

[19] = target: Thyrotropin-releasing hormone receptor (Homo sapiens) (UniProt P34981); assay: qHTS for Small Molecule Agonists and Allosteric Enhancers of Human TRH Receptor: Validation Screen for Agonists (AID 493127;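 active = calcium activation more than 3 SD above the typical response in the agonist read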;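 also: intracellular calcium rise by fluo-8 fluorescence before TRH EC20 addition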); details: TRH receptor agonist cell assay; at 2 µM; stronger effect = higher value
How it was run: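 Gq-coupled calcium mobilization in TRHR cells after compound addition, monitored kinetically with fluo-8 dye on an FDSS reader.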

Thyrotropin-releasing hormone receptor (Homo sapiens), sequence (P34981 whole entry, looked up): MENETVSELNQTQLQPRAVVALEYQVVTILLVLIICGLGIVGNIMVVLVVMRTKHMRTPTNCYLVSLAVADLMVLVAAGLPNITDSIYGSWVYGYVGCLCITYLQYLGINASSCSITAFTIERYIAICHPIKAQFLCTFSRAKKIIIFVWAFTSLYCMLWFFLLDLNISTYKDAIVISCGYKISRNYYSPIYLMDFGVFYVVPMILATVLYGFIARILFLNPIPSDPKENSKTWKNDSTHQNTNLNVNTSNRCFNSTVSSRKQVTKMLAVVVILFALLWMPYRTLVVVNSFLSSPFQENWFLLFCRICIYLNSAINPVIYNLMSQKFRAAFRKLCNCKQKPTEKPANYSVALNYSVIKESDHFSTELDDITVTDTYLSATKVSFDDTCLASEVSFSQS
ATP-dependent 6-phosphofructokinase (Trypanosoma brucei brucei), sequence (O15648 whole entry, looked up): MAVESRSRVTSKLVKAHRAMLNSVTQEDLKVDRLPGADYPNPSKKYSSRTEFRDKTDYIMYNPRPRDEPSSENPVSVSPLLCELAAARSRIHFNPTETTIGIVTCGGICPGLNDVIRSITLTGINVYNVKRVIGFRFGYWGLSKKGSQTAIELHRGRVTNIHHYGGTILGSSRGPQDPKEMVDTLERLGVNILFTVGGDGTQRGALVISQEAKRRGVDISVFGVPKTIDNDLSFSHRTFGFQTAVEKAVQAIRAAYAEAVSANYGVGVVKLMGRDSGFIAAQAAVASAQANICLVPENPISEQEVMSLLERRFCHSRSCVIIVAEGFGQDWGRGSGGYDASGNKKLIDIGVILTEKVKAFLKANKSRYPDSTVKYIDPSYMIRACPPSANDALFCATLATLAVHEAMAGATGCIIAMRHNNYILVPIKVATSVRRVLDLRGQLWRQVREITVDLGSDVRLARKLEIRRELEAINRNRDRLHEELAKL
ATPase family AAA domain-containing protein 5 (Homo sapiens), sequence (Q96QE3 whole entry, looked up, the tested form may be a part): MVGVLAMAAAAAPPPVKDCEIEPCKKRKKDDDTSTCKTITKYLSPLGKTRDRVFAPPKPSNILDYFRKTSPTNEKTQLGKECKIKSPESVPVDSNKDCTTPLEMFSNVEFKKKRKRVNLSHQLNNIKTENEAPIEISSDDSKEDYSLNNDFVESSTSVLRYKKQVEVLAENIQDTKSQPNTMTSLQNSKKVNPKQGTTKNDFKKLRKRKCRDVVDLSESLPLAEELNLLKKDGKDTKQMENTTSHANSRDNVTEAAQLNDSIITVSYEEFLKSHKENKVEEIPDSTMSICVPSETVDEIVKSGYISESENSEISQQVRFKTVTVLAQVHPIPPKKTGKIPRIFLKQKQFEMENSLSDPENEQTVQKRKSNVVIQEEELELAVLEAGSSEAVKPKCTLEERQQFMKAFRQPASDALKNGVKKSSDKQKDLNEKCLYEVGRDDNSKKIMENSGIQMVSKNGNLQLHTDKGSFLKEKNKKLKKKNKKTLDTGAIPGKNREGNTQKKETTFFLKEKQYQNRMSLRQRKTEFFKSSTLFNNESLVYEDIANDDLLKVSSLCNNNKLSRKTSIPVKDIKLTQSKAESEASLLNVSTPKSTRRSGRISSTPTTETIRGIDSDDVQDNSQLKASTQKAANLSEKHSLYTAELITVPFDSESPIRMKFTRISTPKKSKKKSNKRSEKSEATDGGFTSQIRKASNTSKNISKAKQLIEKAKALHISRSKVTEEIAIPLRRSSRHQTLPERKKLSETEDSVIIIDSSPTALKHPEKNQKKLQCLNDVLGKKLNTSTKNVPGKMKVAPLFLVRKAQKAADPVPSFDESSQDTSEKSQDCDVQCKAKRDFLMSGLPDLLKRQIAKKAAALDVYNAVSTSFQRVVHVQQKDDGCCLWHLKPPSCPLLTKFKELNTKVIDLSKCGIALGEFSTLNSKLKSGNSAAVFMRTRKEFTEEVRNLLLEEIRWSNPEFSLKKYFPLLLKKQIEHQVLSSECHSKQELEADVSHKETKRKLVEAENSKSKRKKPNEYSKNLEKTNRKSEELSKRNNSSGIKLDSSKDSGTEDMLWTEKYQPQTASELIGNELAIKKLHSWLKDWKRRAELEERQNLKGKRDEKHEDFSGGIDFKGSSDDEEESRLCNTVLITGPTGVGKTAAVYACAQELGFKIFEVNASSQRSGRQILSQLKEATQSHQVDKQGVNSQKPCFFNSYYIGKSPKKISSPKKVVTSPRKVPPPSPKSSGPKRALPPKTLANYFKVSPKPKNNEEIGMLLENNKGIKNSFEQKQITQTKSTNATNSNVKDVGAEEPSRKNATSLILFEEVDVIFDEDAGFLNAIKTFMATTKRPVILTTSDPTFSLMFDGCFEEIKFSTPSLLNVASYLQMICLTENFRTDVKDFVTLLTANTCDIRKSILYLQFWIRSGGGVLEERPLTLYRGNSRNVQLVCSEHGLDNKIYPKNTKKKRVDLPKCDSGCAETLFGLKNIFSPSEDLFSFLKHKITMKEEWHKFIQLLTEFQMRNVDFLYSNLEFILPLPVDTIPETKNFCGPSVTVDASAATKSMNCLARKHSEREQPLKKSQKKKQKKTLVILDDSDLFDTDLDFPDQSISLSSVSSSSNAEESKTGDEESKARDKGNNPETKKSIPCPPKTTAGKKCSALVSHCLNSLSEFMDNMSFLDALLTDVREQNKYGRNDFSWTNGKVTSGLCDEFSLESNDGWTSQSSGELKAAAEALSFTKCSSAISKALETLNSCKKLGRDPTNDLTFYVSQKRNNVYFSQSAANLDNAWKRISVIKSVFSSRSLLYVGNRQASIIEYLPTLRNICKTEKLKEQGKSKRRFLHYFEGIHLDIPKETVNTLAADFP
Thioredoxin reductase 1, cytoplasmic (Rattus norvegicus), sequence (O89049 whole entry, looked up): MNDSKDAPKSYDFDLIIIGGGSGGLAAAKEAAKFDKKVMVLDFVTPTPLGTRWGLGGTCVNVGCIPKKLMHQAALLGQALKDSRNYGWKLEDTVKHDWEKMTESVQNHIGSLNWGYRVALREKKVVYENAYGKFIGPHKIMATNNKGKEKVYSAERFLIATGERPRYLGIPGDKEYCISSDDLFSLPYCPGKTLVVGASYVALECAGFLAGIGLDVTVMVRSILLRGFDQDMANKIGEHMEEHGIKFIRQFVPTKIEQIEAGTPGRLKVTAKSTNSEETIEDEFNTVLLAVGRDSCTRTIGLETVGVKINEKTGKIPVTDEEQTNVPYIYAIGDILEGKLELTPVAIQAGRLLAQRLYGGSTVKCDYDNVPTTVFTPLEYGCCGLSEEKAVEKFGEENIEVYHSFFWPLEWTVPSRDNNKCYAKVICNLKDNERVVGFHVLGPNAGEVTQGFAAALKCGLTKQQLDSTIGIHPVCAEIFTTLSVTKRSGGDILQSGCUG
M-phase phosphoprotein 8 (Homo sapiens), sequence (Q99549 whole entry, looked up): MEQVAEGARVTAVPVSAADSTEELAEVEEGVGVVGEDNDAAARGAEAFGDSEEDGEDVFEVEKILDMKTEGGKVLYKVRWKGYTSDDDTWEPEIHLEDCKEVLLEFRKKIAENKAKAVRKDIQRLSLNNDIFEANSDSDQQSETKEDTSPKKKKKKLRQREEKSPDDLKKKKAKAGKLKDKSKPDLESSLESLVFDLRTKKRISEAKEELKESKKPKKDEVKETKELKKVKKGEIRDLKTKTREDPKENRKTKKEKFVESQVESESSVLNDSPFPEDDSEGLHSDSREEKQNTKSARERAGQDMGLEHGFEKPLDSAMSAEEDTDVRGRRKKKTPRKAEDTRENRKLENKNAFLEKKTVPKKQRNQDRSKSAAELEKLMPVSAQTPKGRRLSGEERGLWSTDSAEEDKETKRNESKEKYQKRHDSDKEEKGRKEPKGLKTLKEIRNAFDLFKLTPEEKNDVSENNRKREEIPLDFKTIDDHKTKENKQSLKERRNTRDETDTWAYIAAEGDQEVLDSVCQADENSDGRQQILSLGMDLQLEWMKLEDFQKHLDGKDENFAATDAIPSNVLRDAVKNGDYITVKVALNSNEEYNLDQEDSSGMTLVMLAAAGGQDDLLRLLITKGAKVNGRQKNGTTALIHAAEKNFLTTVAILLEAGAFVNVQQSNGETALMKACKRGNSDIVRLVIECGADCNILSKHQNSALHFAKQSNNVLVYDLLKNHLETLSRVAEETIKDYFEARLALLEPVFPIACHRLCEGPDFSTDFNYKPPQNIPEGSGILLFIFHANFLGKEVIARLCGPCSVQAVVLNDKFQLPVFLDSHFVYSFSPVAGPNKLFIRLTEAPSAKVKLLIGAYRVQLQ
Thyrotropin receptor (Homo sapiens), sequence (P16473 whole entry, looked up): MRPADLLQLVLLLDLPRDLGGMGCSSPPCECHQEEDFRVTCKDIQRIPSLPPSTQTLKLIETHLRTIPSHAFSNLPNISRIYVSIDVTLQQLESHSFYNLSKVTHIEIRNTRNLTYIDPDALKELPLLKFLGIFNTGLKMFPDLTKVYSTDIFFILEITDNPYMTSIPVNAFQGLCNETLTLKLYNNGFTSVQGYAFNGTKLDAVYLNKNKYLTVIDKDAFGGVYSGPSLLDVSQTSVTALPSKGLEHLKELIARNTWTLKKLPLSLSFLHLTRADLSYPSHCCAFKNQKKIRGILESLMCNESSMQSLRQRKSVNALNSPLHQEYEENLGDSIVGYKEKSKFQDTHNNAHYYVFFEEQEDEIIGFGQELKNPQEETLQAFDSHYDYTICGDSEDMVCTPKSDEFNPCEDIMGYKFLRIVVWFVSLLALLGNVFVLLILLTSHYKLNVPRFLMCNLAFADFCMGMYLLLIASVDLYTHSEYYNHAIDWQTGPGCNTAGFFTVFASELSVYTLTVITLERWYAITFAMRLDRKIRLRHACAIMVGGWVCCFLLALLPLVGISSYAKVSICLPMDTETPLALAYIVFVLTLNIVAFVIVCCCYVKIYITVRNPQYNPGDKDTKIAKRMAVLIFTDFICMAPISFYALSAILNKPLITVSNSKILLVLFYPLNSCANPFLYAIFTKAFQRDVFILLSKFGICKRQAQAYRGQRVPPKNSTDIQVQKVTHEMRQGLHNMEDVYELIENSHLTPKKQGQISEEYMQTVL
Chromobox protein homolog 1 (Homo sapiens), sequence (P83916 whole entry, looked up): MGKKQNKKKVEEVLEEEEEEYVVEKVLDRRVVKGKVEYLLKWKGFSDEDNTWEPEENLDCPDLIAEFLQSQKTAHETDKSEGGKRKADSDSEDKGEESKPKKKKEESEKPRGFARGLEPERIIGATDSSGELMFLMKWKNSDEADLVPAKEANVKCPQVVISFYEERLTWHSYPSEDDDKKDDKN

SMILES	outcome [1]	Potency [2]	outcome [3]	outcome [4]	outcome [5]	Potency [6]	Potency [7]	Potency [8]	Potency [9]	Potency [10]	Potency [11]	Potency [12]	viability change [12] [%]	outcome [13]	Potency [14]	Potency [15]	Potency [16]	Potency [17]	Potency [18]	activation [19]
CC[N+](CC)(CC)CCOc1cccc(OCC[N+](CC)(CC)CC)c1OCC[N+](CC)(CC)CC	inactive	inactive	inactive	inactive	inactive	inactive	inactive	inactive	inactive	inactive	inactive	inactive	5.55	inactive	inactive	inactive	–	–	–	–
Nc1nnc(-c2cccc(Cl)c2Cl)c(N)n1	–	inactive	inactive	inactive	inactive	inactive	–	inactive	inactive	inactive	inactive	inactive	-4.23	inactive	inactive	inactive	inactive	inactive	inactive	0.938% (inactive)
CC(C)(C)C(=O)Oc1ccc(S(=O)(=O)Nc2ccccc2C(=O)NCC(=O)O)cc1	–	–	–	–	–	–	–	–	inactive	–	–	–	–	–	–	–	–	–	–	–
Nc1c2c(nc3ccccc13)CCCC2	–	inactive	inactive	inactive	inactive	inactive	inactive	inactive	–	inactive	–	inactive	-3.66	inactive	inactive	inactive	inactive	inactive	inactive	1.31% (inactive)
CNCCCC12CCC(c3ccccc31)c1ccccc12	inactive	inactive	inactive	–	inactive	–	inactive	–	–	inactive	–	inactive	1.81	inactive	inactive	inactive	–	inactive	inactive	3.31% (inactive)
CN(C)C(=N)N=C(N)N	–	–	–	–	–	–	–	–	inactive	–	–	–	–	–	–	–	–	–	–	–
COc1cc2c(c(OC)c1OC)-c1ccc(OC)c(=O)cc1[C@@H](NC(C)=O)CC2	inactive	–	inactive	inactive	inactive	inactive	inactive	inactive	inactive	–	inactive	–	–	inactive	inactive	–	–	inactive	–	0% (inactive)
COc1ccc(CCN(C)CCCC(C#N)(c2ccc(OC)c(OC)c2)C(C)C)cc1OC (centres undefined)	–	–	inactive	–	inactive	inactive	inactive	inactive	–	–	–	–	–	inactive	–	–	–	–	–	7.06% (inactive)
CC(COc1ccccc1)N(CCCl)Cc1ccccc1 (centres undefined)	inactive	–	inactive	inactive	inactive	inactive	inactive	inactive	–	inactive	inactive	–	–	inactive	inactive	inactive	inactive	–	–	–
Clc1ccc(C(c2ccccc2Cl)C(Cl)Cl)cc1 (centres undefined)	inactive	inactive	inactive	inactive	inactive	inactive	inactive	inactive	–	inactive	–	–	–	inactive	inactive	inactive	–	inactive	–	1.38% (inactive)
